Compound activity deposited in PubChem BioAssay by National Center for Advancing Translational Sciences (NCATS).
IL1B secr inh – blocks inflammasome-driven IL-1 beta release | activity change, % at 57.5 µM | 4.7% of 360,000 active | THP-1 LPS/ATP IL-1B secretion, AlphaLISA, 16 h; hits give low values; in the data active means activity change below about -50%; inconclusive means mostly about -30% to -49%
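Secreted IL-1B measured by AlphaLISA bead assay after 16 h compound exposure of THP-1 cells; compounds (final up to 57.5 uM) added 1 h before LPS (250 ng/mL) and ATP (1.25 mM) stimulation; lower signal means less secretion.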
LDHA block – LDHA (human) enzyme inhibition; AID 1347041; purified LDHA, NADH/diaphorase-resazurin fluorescence; hits give low values; P00338; activity change, % (values are at about 110 or 230 µM); 0.15% of 480,000 active; in the data active means activity change below about -30%; inconclusive means mostly about -25% to -30%;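 further: plate controls were DMSO wells for no effect and wells without enzyme for full effect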
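Resorufin fluorescence (ex540/em590), read at 0 and 20 min after diaphorase/resazurin addition, reports the NADH left after a 5 min room-temperature reaction of 2 nM human LDH5 with 0.06 mM NADH and 0.2 mM pyruvate.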
RORgamma inh – ROR gamma (mouse) transcription inhibition | P51450 | Drosophila S2 Gal4-RORgamma UAS-luciferase reporter, 20 h | Potency, µM (doses to about 53.6 µM), for inactives: top-dose activity change, negative = inhibition, hits mostly inhibitors | 5.4% of 310,000 active | AID 2551; further: potency means the concentration at half of the fitted maximal effect; nearly all actives have a fitted effect of over 60% in size
Target sequence (P51450 whole entry, looked up, the tested form may be a part): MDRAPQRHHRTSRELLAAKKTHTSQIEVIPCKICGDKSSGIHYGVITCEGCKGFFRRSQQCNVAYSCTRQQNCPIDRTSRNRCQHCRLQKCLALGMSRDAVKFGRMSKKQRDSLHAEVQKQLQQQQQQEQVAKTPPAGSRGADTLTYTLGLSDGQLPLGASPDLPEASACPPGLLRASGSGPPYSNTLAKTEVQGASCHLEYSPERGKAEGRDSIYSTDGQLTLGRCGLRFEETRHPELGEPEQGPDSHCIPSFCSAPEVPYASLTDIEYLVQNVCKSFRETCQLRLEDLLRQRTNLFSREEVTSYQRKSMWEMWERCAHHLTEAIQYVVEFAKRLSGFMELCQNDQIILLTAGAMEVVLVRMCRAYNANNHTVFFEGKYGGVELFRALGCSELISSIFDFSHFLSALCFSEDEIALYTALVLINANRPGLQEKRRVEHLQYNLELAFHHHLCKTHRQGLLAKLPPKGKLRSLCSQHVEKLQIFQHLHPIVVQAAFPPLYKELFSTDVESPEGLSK
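Luminescence from a UAS-regulated Photinus luciferase reporter in stably transfected Drosophila Schneider cells is measured; decreased signal marks ROR gamma inhibition. Fusion expression is induced by 700 uM copper sulfate for 20 hr.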
TDP1 cell noCPT – qHTS for Inhibitors of human tyrosyl-DNA phosphodiesterase 1 (TDP1): qHTS in cells in absence of CPT; DT40 Tdp1-/- hTDP1 cells, no CPT, ATP luminescence, 48 h; Potency, µM (doses to about 46.2 µM), for inactives: top-dose activity change, negative = growth inhibition, hits mostly inhibitors; 15% of 420,000 active; further: potency means the concentration at half of the fitted maximal effect; nearly all actives have a fitted effect of over 55% in size
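DT40 Tdp1-/-;hTDP1 cells, no CPT (DMSO vehicle only), 400 cells/well; compounds pin-transferred; ≥48 hr, 37 °C; CellTiter-Glo 30 min RT dark, luminescence read.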
VP16 counter – counter-screen for ROR gamma inhibitors: Gal4-VP16 reporter; Drosophila S2 Gal4-VP16 UAS-luciferase, luminescence, 20 h; Potency, µM (doses to about 53.6 µM), for inactives: top-dose activity, negative = inhibition, actives largely listed as inhibitors; 3.5% of 310,000 active;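 further: Gal4-VP16 expression switched on by copper sulfate through the metallothionein promoter; potency means the concentration at half of the fitted maximal effect; nearly all actives have a fitted effect of over 50% in size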
DT40 TDP1 CPT – growth inhibition of DT40 Tdp1-/-;hTDP1 cells with camptothecin (screen for TDP1 inhibitors); chicken DT40 Tdp1-/-;hTDP1 cells + 20 nM CPT, ATP luminescence, 48 h; Potency, µM (doses to about 46.2 µM), for inactives: top-dose activity change, negative = growth inhibition, hits mostly inhibitors; 12% of 420,000 active; AID 686979; further: potency means the concentration at half of the fitted maximal effect; nearly all actives have a fitted effect of over 55% in size
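Chicken DT40 Tdp1-/- cells complemented with human TDP1, 400 cells/well, exposed to compounds plus 20 nM camptothecin for at least 48 h at 37 C; viability read as ATP content by CellTiter-Glo luminescence.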
Numbers without * were called inactive; i = inactive; u = inconclusive; x = not tested or not shown. Hits are enriched below; roughly 18% of the tested compounds scored in any of these assays. Unless noted, the call rests on the fitted dose curve; in most records, active means well fitted curve in the direction sought with a large enough effect; inconclusive means small, poorly fitted or top-dose-only effect, or another doubt; inactive means no such curve, though single readings can be large; an effect the other way counts as inactive or inconclusive. Unless noted, on the % scale 0 is the no-effect control and ±100 the full control effect.

SMILES	IL1B secr inh	LDHA block	RORgamma inh	TDP1 cell noCPT	VP16 counter	DT40 TDP1 CPT
Cc1ccc(C(=O)OCc2nnc(-c3ccc(Cl)cc3)o2)s1	x	4	x	x	x	x
Cc1ccc(CNC(=O)c2c(O)nc3cc(C)ccn3c2=O)cc1	x	-3	x	-5%	x	-6%
Cc1cc(C)c2[nH]c(=O)c(C(c3nnnn3Cc3ccc4c(c3)OCO4)N3CCC(C)CC3)cc2c1 (configuration not stated)	-22	1	20%	16µM*	-2%	u
CNS(=O)(=O)c1cc(-c2c(C)nn3c2NC(=O)CCC3=O)ccc1C	x	-8	x	x	x	x
CCCS(=O)(=O)N1CCC(C(=O)NCCCN(CC)c2cccc(C)c2)CC1	-5	8	-35%	u	0%	u
CCOC(=O)c1ccc(NC(=O)c2cccc(S(=O)(=O)N3CCN(C(C)=O)CC3)c2)cc1	45	-6	u	13µM*	-9%	u
COc1ccc(NC(=O)COC(=O)c2cc3c(s2)CCC3)cc1	14	-3	x	u	x	16µM*
O=C(CNc1cccc(S(=O)(=O)N2CCCC2)c1)Nc1ccc(F)c(F)c1	-2	1	x	u	x	u
CCn1nc(C(=O)N(Cc2ccc(OC)cc2)C(C)Cc2cccs2)c2ccccc2c1=O (configuration not stated)	x	8	x	x	x	x
CCn1c(N2CCC(Cc3ccccc3)CC2)nc2c1c(=O)n(C)c(=O)n2C	x	1	x	x	x	x
N#C/C(=C/c1ccc(N2CCOCC2)o1)c1ccc(Br)cc1	-106*	13	-91%	15µM*	5.6µM*	9.2µM*
N#CC1=C(N)OC2=C(C(=O)CC(c3ccccc3)C2)C1c1ccc(Cl)cc1Cl (configuration not stated)	x	12	x	x	x	x
CCOC(=O)c1ccc(N2CCN(c3cccc(Cl)c3)CC2)c(NC(=O)Nc2ccc(OC)cc2OC)c1	x	-2	x	-10%	x	-16%
CC(=O)c1c(C)[nH]c(C(=O)C(C)Oc2ccc(F)c(F)c2)c1C (configuration not stated)	x	4	x	x	x	x
CCOC(=O)CCCN1CCC(CO)CC1	x	-2	x	x	x	x
CC(CCc1ccccc1)NCc1ccc(Cl)cc1Cl (configuration not stated)	-70*	-7	-12%	u	-18%	u
COc1cc(Br)cc(/C=C/c2ccc3cccc(O)c3n2)c1OC	2	0	2.5µM*	u	u	u
COc1ccc2nc(Sc3c([N+](=O)[O-])nc(C)n3Cc3ccccc3)[nH]c2c1	-80*	-15	u	23µM*	-25%	18µM*
CCc1c(C)c(C#N)c2nc3ccccc3n2c1NCc1ccco1	34	2	-9%	u	6%	23µM*
CCOC(=O)c1c(NC(=O)Nc2ccc(F)cc2)sc2c1CCN(C)C2	-28	2	4%	-12%	-7%	-10%
O=C(CSc1nnc(C2CC2)n1Cc1ccccc1)c1ccccc1	x	-9	x	x	x	x
Cc1cc(SCC(=O)NN2C(=O)NC3(CCCCC3)C2=O)nc2c(C)cccc12	x	9	x	x	x	x
CC1CN(S(=O)(=O)c2cccc(C(=O)NCCC3=CCCCC3)c2)CC(C)O1 (configuration not stated)	3	-6	x	21µM*	x	12µM*
CC(C)c1ccc(Nc2nc(N3CCOCC3)nc(N3CCOCC3)n2)cc1	-8	-4	x	18µM*	x	18µM*
O=C(COc1ccc(Cl)cc1Cl)N/N=C/c1ccc[nH]1	-8	-2	2.8µM*	u	4.5µM*	u
SMILES	IL1B secr inh	LDHA block	RORgamma inh	TDP1 cell noCPT	VP16 counter	DT40 TDP1 CPT
Cc1noc(C)c1COc1ccc(CC(=O)Nc2ncc(Cc3ccccc3)s2)cc1	x	16	x	x	x	x
O=C(CCCc1c[nH]c2ccccc12)Nc1cccc2cnccc12	x	-1	x	x	x	x
NC(=O)c1ccc(NC(=O)COC(=O)c2cc3c(s2)CCC3)cc1	15	-12	x	-23%	x	u
N#Cc1ccc(Nc2nc(-c3ccc(O)cc3O)cs2)cc1C(F)(F)F	-101*	5	x	10µM*	x	13µM*
CCN1CCN(Cc2ccc(NC(=O)c3ccc(C)c(NC(=O)c4nccnc4N)c3)cc2C(F)(F)F)CC1	-93*	1	20%	21µM*	4%	u
O=c1ccn(-c2cccc(C(F)(F)F)c2)nc1-c1ccn(-c2ccccc2F)n1	-16	-3	33%	u	-5%	u
Cc1ccc(C(=O)c2cc(C)sc2NC(=O)CN2CCN(C(=O)c3ccco3)CC2)cc1	-69*	-3	-19%	18µM*	u	u
CN(C)CC1CCC/C(=C/c2ccc(Cl)cc2)C1=O (configuration not stated)	-24	-3	x	0.58µM*	x	0.52µM*
CC(C)(C)OC(=O)NCCCCCNC(=O)c1[nH]cnc1C(=O)N[C@@H](Cc1ccccc1)C(=O)OCc1ccccc1	u	5	u	u	u	u
COc1ccc2c(C)nc(Nc3nc(C)cc(C)n3)nc2c1	10	-16	0.25µM*	3.3µM*	1.3µM*	2.9µM*
CC[N+](CC)(CC)c1ccc(/C=C/c2ccc3ccccc3n2)cc1	x	7	x	0.071µM*	x	0.089µM*
CCN1CCN(c2ccc(C(=O)OC)cc2NC(=O)COc2ccc(C(C)(C)C)cc2)CC1	x	-6	x	x	x	x
CCN(Cc1ccccc1)C1=CC(=O)OC12CCCCC2	x	3	x	x	x	x
CCCCN(CCCNC(=O)c1ccc2c(c1)NC(=O)CN2C)c1ccccc1	-103*	6	x	u	x	u
N#Cc1cccc(OCC(=O)c2ccc3c(c2)OCCO3)c1	x	8	x	x	x	x
c1cc2c(cc1-c1csc(C3CC3)n1)OCCCO2	x	11	x	x	x	x
COc1ccc2c(c1OC)C(=O)OC2c1ccc(O)cc1 (configuration not stated)	x	1	x	13µM*	x	18µM*
O=C(C1CC1)N1CCN(Cc2ccccc2)CC1	24	-15	x	-5%	x	0%
